Results as given in PubChem BioAssay.

How the values were obtained:
[1] = system: Human papillomavirus type 1a protein E7 (residues 44-93); experiment: small molecules binding HPV E7 44-93 – biochemical, small-molecule microarray, residues 44-93, 635 nm fluorescence, primary screen (AID 1108); conditions: fluorescence 635 nm, higher = more signal;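 note: E7 fragment applied at 1 µg/mL in TBST for 1 h at 4 C; score combines spot fluorescence with its signal to noise ratio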
[2] = hepatitis C replication reporter changes, two-sided – Huh7 cells, luciferase reporter, HCV replication inhibitor project, primary screen (AID 1109); conditions: Huh7 HCV replicon luciferase reporter, 48 h; higher = more signal;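 note: huh7 hepatoma cells harbouring a luciferase neomycin HCV replicon reporter; luciferase luminescence as measure of HCV replicon replication; test concentration not given here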
[3] = target: Left-right determination factor 2 (Homo sapiens) (UniProt O00292); experiment: small molecules binding LEFTY2 protein – biochemical, small-molecule microarray, 635 nm fluorescence scan, primary screen (AID 1110); conditions: higher = more signal
[4] = target: Calmodulin-1 (Homo sapiens) (UniProt P0DP23); experiment: small molecules binding calmodulin-1 with EGTA – biochemical, small-molecule microarray, Cy5-labelled CALM1, profiling panel (AID 1111); conditions: Cy5-CALM1 binding fluorescence, higher = more signal;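 note: labelled calmodulin applied in Tris saline Tween buffer holding calcium plus EGTA and DTT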
[5] = target: Calmodulin-1 (Homo sapiens) (UniProt P0DP23); experiment: small molecules binding Ca-loaded calmodulin-1 – biochemical, small-molecule microarray, Cy5-labelled CALM1, plus calcium, artefact control for SMM control-protein annotation, profiling panel (AID 1112); conditions: Cy5-CALM1 binding fluorescence, higher = more signal;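 note: score merges spot fluorescence with signal to noise from triplicate slides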
[6] = probe aWnt5a binding to arrayed compounds – biochemical, biotinylated probe, 635/667 nm fluorescence, primary screen (AID 1113); conditions: small-molecule microarray, higher = more signal;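 note: score merges 667 nm fluorescence intensity with signal-to-noise per printed feature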
[7] = probe aShh binding to arrayed compounds – biochemical, biotinylated probe, 635/667 nm fluorescence, primary screen (AID 1114); conditions: small-molecule microarray, higher = more signal;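 note: probe is biotin-labelled aShh protein from a stem cell growth factor screen; measures binding of labelled protein to compounds printed on the slide; score merges feature fluorescence at 667 nm with signal-to-noise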
[8] = probe aNog binding to arrayed compounds – biochemical, biotinylated probe, 635/667 nm fluorescence, primary screen (AID 1115); conditions: small-molecule microarray, higher = more signal;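 note: probe is biotinylated aNog protein used at 0.15 µg/mL for 1 h at 4 C; z-score combines 667 nm fluorescence of each spot with its signal to noise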
[9] = target: Torsin-1A-interacting protein 1 (Homo sapiens) (UniProt Q5JTV8); experiment: compound microarray binding of lysate hLAP1 – cell lysate, small-molecule microarray, COS7 lysate, 635/667 nm fluorescence, primary screen (AID 1116); conditions: 635 nm fluorescence, higher = more signal
[10] = target: Alpha-bungarotoxin (Bungarus multicinctus) (UniProt P60615); experiment: compounds binding labelled alpha-BTX control protein – biochemical, small-molecule microarray, Alexa647 label, 635/667 nm fluorescence, artefact control for SMM control protein annotation, profiling panel (AID 1117); conditions: alpha-BTX-A647 binding fluorescence, higher = more signal
Sequence of Alpha-bungarotoxin (Bungarus multicinctus) (P60615 whole entry, looked up): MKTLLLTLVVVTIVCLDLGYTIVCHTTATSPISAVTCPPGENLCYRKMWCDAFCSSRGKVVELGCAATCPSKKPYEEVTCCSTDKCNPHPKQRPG

Sequence of Torsin-1A-interacting protein 1 (Homo sapiens) (Q5JTV8 whole entry, looked up): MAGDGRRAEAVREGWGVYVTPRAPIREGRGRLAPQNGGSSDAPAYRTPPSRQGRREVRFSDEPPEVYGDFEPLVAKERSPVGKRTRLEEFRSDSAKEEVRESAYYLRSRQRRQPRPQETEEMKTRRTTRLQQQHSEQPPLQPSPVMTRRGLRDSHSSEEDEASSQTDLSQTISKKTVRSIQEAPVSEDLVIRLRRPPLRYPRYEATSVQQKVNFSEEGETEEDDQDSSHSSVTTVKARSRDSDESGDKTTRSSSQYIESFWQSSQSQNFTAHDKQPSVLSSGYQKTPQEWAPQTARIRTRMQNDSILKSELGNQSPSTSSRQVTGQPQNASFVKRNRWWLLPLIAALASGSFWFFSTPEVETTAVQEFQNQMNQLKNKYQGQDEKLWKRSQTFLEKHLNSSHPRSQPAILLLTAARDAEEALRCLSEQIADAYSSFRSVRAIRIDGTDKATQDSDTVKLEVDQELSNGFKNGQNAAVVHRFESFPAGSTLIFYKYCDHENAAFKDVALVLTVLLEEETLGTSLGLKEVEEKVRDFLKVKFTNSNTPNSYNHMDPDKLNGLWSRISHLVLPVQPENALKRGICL
Sequence of Left-right determination factor 2 (Homo sapiens) (O00292 whole entry, looked up): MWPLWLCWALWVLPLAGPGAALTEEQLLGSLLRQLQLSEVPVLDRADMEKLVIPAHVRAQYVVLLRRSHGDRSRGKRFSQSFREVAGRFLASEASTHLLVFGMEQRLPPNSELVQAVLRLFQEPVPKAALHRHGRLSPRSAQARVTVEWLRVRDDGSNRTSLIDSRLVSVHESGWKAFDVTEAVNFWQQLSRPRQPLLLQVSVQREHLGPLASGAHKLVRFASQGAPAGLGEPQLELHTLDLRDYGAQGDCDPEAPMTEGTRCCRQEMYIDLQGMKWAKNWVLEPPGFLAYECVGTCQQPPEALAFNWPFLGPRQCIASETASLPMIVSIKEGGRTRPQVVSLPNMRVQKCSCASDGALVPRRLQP

C[C@H]1C2[C@H](Cc3ccccc3)NC(=O)[C@]23C(=O)N[C@@H](Cc2ccccc2)C(=O)N2CCC[C@H]2C(=O)NC/C=C/CC/C=C/C3[C@@H]2O[C@]12C (stereo not given in full)
composite z-score [1]: 0.611 | z-score [2]: -0.382 | composite z-score [3]: 0.148 | composite z-score [4]: -0.133 | composite z-score [5]: -0.945 | composite z-score [6]: -0.156 | composite z-score [7]: -0.221 | composite z-score [8]: -0.0503 | composite z-score [9]: 0.0565 | composite z-score [10]: 0.857

COc1cc2c(cc1OC)CN(C(=O)[C@@H]1[C@H]3C(=O)O[C@H](c4ccccc4)[C@H](c4ccccc4)N3[C@H](c3ccc(O)cc3)[C@@]13C(=O)Nc1ccc(C#CC4=CCCCC4)cc13)CC2
composite z-score [1]: 0.244 | z-score [2]: -1.49 | composite z-score [3]: 0.512 | composite z-score [4]: 1.07 | composite z-score [5]: 0.319 | composite z-score [6]: 0.0044 | composite z-score [7]: -0.011 | composite z-score [8]: 0.14 | composite z-score [9]: 0.635 | composite z-score [10]: 0.891

C=CCNC(=O)[C@H]1[C@@H]2C(=O)O[C@@H](c3ccccc3)[C@@H](c3ccccc3)N2[C@@H](c2ccc(OCCO)cc2)[C@]12C(=O)Nc1ccc(C#Cc3ccc(OC)cc3)cc12
composite z-score [1]: 1.02 | z-score [2]: -2.18 | composite z-score [3]: 0.699 | composite z-score [4]: 0.573 | composite z-score [5]: 0.787 | composite z-score [6]: 0.104 | composite z-score [7]: 0.465 | composite z-score [8]: -0.403 | composite z-score [9]: 1.1 | composite z-score [10]: 1.71

N#Cc1ccc(NN2C(C(O)c3ccc(B(O)O)cc3)C=CC3CN(c4ccccc4)C(=O)C32)cc1 (stereo not given)
composite z-score [1]: -0.664 | z-score [2]: 0.277 | composite z-score [3]: -0.193 | composite z-score [4]: 0.0251 | composite z-score [5]: -0.408 | composite z-score [6]: -0.144 | composite z-score [7]: -0.237 | composite z-score [8]: -0.196 | composite z-score [9]: 0.11 | composite z-score [10]: -0.0348

COc1cccc(C)c1NC(=O)O[C@H]1[C@H](OC(=O)Nc2ccccc2)[C@@H](OC(=O)Nc2ccccc2)[C@@H](OC)O[C@@H]1CO
composite z-score [1]: 1.52 | z-score [2]: -2.72 | composite z-score [3]: 0.508 | composite z-score [4]: 1.13 | composite z-score [5]: -0.271 | composite z-score [6]: 0.0321 | composite z-score [7]: 0.157 | composite z-score [8]: 0.0023 | composite z-score [9]: 2.17 | composite z-score [10]: 1.31

CCOC(=O)C[C@H]1[C@H](OC(=O)c2ccc(-c3ccccc3)cc2)[C@@H](NC(=O)c2ccc(-c3ccccc3)cc2)c2cc(OCCCO)ccc2N1C(=O)c1ccccc1
composite z-score [1]: 1.01 | z-score [2]: -1.22 | composite z-score [3]: 0.71 | composite z-score [4]: 1.1 | composite z-score [5]: 0.912 | composite z-score [6]: -0.0721 | composite z-score [7]: 0.0278 | composite z-score [8]: 0.412 | composite z-score [9]: 0.322 | composite z-score [10]: 1.14

C=C(C(=O)CC[C@@H](OC(=O)c1cccnc1)c1cccc(OCCO)c1)C(C)C
composite z-score [1]: -0.501 | z-score [2]: -2.12 | composite z-score [3]: 0.415 | composite z-score [4]: -0.323 | composite z-score [5]: -1.4 | composite z-score [6]: -0.0405 | composite z-score [7]: -0.123 | composite z-score [8]: -0.0784 | composite z-score [9]: 0.534 | composite z-score [10]: 0.316

[N-]=[N+]=Nc1ccccc1C[C@]1(C(N)=O)COC(c2ccc(OCCCO)cc2)=N1
composite z-score [1]: 0.66 | z-score [2]: -1.17 | composite z-score [3]: -0.899 | composite z-score [4]: 0.707 | composite z-score [5]: 0.694 | composite z-score [6]: -0.0462 | composite z-score [7]: 0.486 | composite z-score [8]: 0.381 | composite z-score [9]: 1.02 | composite z-score [10]: -0.364

Cc1ccc(S[C@]2(C(=O)NC(C)C)CC(=O)N(Cc3ccccc3)[C@@H]2c2ccc(CO)cc2)cc1
composite z-score [1]: -0.905 | z-score [2]: -1.36 | composite z-score [3]: -1.82 | composite z-score [4]: -0.0379 | composite z-score [5]: 0.175 | composite z-score [6]: -0.124 | composite z-score [7]: -0.2 | composite z-score [8]: 0.0258 | composite z-score [9]: -0.142 | composite z-score [10]: 0.329

COC(=O)[C@@]1(Cc2ccc(F)cc2)[C@H]2c3cc(C(=O)N4CCCC4)n(CCSCCO)c3C[C@H]2CN1C(=O)c1ccccc1
composite z-score [1]: 1.2 | z-score [2]: -1.24 | composite z-score [3]: -0.721 | composite z-score [4]: 1.34 | composite z-score [5]: 0.318 | composite z-score [6]: 0.0914 | composite z-score [7]: 1.08 | composite z-score [8]: 1.56 | composite z-score [9]: 0.403 | composite z-score [10]: 0.566

O=C1O[C@@H](c2ccccc2)[C@@H](c2ccccc2)N2[C@@H](c3ccc(OCCO)cc3)[C@]3(C(=O)Nc4ccc(C#CC5=CCCCC5)cc43)[C@@H](C(=O)Nc3nc4ccccc4s3)[C@H]12
composite z-score [1]: 0.597 | z-score [2]: -1.88 | composite z-score [3]: -0.005 | composite z-score [4]: 0.516 | composite z-score [5]: -0.188 | composite z-score [6]: 0.0243 | composite z-score [7]: -0.708 | composite z-score [8]: 0.704 | composite z-score [9]: 0.0065 | composite z-score [10]: 0.4

COCCCNC(=O)[C@]1(Cc2ccccc2CN=[N+]=[N-])N=C(c2ccc(OCCCO)cc2)O[C@@H]1c1ccccc1N=[N+]=[N-]
composite z-score [1]: 0.693 | z-score [2]: -2.06 | composite z-score [3]: -0.581 | composite z-score [4]: 1.27 | composite z-score [5]: 1.18 | composite z-score [6]: 0.133 | composite z-score [7]: 1.16 | composite z-score [8]: 0.467 | composite z-score [9]: 0.939 | composite z-score [10]: 2.35

O=C(NCCN1CCOCC1)[C@@H]1c2ccccc2C(=O)N(CC23CC4CC(CC(C4)C2)C3)[C@H]1c1ccc(CO)cc1
composite z-score [1]: 1.45 | z-score [2]: -2.21 | composite z-score [3]: 0.662 | composite z-score [4]: 1.7 | composite z-score [5]: -0.236 | composite z-score [6]: -0.0519 | composite z-score [7]: -0.0362 | composite z-score [8]: -0.112 | composite z-score [9]: 0.405 | composite z-score [10]: 1.43

COc1ccc([Si](C)(C)[C@H]2[C@H](CC(=O)N(CCO)Cc3ccccc3)O[C@@]3(C(=O)N(c4ccccc4)c4ccccc43)[C@@H]2C)cc1
composite z-score [1]: 1.32 | z-score [2]: -5.19 | composite z-score [3]: 0.753 | composite z-score [4]: 0.503 | composite z-score [5]: -0.0244 | composite z-score [6]: -0.104 | composite z-score [7]: 0.0022 | composite z-score [8]: -0.519 | composite z-score [9]: 0.105 | composite z-score [10]: 1.17

C=CCNC(=O)[C@@H]1[C@H]2C(=O)O[C@H](c3ccccc3)[C@H](c3ccccc3)N2[C@H](c2ccc(OCCO)cc2)[C@@]12C(=O)Nc1ccc(C#CC3=CCCCC3)cc12
composite z-score [1]: 0.0834 | z-score [2]: -2.53 | composite z-score [3]: 0.413 | composite z-score [4]: 1.62 | composite z-score [5]: 0.107 | composite z-score [6]: -0.012 | composite z-score [7]: 0.103 | composite z-score [8]: 0.843 | composite z-score [9]: 0.803 | composite z-score [10]: 2.23

C=C(C(=O)CC[C@@H](OC(=O)c1ccccc1-c1ccccc1C(=O)O)c1cccc(OCCO)c1)C(C)C
composite z-score [1]: -0.635 | z-score [2]: -3.06 | composite z-score [3]: 0.706 | composite z-score [4]: -0.367 | composite z-score [5]: -0.692 | composite z-score [6]: -0.129 | composite z-score [7]: -0.0396 | composite z-score [8]: -0.248 | composite z-score [9]: 3.26 | composite z-score [10]: -0.11

O=C1c2ccccc2[C@](Cc2ccccc2I)(C(=O)NCCN2CCOCC2)[C@H](c2ccc(CO)cc2)N1Cc1ccccc1C(F)(F)F
composite z-score [1]: 1.4 | z-score [2]: -2.44 | composite z-score [3]: -0.325 | composite z-score [4]: 0.799 | composite z-score [5]: 0.492 | composite z-score [6]: -0.0721 | composite z-score [7]: -0.221 | composite z-score [8]: -0.43 | composite z-score [9]: 0.598 | composite z-score [10]: 0.787
